The structures appear in SMILES notation.

Assay [1] deals with Tyrosine-protein kinase ABL1 (Homo sapiens), P00519 [T315I]. As to conditions: at 1 µM.
The test system of assay [2] is Tyrosine-protein kinase ABL1 (Homo sapiens), P00519 [Y253F]. As to conditions: at 0.1 µM.
For assay [3] the test system is unchanged. Conditions: at 1 µM.
Assay [4] concerns the target Tyrosine-protein kinase ABL1 (Homo sapiens) (UniProt P00519). As to conditions: at 0.1 µM.
Assay [5] has the same target. Conditions: at 1 µM.
For assay [6], the target named is ALK tyrosine kinase receptor (Homo sapiens) (UniProt Q9UM73). Conditions: at 0.1 µM.
Chain of ALK tyrosine kinase receptor (Homo sapiens) (Q9UM73 19-1620 limits assumed): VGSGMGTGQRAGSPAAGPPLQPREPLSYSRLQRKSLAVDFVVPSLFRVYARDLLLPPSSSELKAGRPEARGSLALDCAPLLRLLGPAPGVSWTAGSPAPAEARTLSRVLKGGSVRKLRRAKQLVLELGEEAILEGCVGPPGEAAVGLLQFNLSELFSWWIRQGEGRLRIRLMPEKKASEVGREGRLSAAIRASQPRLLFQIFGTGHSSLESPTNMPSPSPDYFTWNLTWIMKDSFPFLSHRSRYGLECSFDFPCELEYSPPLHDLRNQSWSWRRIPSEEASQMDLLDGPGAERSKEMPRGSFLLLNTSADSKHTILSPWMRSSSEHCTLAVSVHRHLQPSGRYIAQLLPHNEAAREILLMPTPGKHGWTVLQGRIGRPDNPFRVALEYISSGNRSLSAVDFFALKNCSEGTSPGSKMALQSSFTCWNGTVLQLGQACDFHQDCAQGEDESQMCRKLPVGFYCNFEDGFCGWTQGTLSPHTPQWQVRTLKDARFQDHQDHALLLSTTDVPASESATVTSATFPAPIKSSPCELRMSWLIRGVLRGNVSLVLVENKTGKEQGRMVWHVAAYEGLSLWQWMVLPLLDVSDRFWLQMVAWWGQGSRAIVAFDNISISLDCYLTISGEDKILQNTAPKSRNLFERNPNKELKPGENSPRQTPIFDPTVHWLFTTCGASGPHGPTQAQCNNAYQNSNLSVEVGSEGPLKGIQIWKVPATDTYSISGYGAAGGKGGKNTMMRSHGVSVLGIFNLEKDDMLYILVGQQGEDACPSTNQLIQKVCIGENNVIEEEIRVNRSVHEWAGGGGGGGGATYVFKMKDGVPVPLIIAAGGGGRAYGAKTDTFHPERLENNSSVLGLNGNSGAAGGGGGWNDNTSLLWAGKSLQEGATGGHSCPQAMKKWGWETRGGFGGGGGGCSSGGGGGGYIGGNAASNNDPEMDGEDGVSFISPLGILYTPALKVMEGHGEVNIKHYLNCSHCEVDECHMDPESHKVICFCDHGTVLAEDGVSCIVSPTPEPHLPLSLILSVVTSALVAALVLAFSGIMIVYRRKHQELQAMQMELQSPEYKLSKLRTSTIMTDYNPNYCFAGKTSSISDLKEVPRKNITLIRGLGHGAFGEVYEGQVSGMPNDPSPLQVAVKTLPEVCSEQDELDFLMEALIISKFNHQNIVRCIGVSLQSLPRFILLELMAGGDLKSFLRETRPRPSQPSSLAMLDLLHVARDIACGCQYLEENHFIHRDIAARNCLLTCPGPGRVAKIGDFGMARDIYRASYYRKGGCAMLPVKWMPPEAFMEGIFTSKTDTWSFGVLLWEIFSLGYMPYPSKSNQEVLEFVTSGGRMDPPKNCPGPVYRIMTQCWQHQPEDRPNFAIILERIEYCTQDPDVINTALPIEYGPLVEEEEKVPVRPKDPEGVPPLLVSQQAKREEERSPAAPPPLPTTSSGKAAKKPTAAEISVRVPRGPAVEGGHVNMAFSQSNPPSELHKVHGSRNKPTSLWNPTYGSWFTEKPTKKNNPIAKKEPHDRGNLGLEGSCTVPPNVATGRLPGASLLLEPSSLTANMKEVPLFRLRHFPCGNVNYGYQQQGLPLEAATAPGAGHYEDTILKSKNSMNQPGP
Assay [7] shares this target. As to conditions: at 1 µM.
In assay [8] the target is Tyrosine-protein kinase ABL2 (Homo sapiens) (UniProt P42684). As to conditions: at 0.1 µM.
The target is the same in assay [9]. As to conditions: at 1 µM.
For assay [10], the target named is Tyrosine-protein kinase receptor UFO (Homo sapiens) (UniProt P30530). As to conditions: at 0.1 µM.
Chain of Tyrosine-protein kinase receptor UFO (Homo sapiens) (P30530 whole entry): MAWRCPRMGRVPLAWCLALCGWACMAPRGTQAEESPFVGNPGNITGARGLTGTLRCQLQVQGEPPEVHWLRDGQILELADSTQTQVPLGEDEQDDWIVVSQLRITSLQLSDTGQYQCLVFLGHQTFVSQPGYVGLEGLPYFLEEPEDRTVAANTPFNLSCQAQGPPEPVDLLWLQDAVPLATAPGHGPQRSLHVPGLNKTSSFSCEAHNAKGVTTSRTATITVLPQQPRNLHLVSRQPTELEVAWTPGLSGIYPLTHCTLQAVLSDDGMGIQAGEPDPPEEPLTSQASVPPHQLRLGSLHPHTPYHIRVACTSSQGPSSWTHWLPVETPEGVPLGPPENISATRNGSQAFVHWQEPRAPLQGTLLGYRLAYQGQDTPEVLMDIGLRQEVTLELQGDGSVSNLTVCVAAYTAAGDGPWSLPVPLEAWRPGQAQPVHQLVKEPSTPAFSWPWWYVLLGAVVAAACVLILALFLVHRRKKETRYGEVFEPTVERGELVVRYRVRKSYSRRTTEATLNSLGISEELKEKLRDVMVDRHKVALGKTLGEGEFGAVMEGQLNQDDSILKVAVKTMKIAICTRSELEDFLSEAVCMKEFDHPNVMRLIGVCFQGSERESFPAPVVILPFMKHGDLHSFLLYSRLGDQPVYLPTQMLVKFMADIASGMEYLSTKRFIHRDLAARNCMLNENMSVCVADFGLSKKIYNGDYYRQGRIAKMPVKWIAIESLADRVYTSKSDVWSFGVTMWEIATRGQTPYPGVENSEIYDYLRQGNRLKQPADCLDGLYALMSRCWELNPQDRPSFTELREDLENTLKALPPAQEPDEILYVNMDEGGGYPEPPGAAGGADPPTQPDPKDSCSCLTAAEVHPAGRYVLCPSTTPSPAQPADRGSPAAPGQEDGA
For assay [11] the target is unchanged. As to conditions: at 1 µM.
Assay [12] deals with Tyrosine-protein kinase Blk (Homo sapiens) (UniProt P51451). As to conditions: at 0.1 µM.
Chain of Tyrosine-protein kinase Blk (Homo sapiens) (P51451 2-505 limits assumed): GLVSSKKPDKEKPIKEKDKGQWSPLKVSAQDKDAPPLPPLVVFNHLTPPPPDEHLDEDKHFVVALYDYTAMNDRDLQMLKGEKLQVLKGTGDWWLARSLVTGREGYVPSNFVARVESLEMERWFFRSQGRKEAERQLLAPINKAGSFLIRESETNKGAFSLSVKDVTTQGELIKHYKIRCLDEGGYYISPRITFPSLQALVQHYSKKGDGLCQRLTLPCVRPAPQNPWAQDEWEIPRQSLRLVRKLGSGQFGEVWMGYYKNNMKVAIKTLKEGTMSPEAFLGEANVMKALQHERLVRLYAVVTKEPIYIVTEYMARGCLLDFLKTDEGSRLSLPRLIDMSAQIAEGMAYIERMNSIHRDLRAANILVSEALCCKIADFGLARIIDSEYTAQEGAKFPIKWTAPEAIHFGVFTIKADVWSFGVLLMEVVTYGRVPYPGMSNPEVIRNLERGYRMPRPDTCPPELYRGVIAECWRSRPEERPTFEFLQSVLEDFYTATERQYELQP
Assay [13] shares this target. Conditions: at 1 µM.
Assay [14] deals with T1, Cytoplasmic tyrosine-protein kinase BMX (Homo sapiens) (UniProt P51813).
T1 sequence (whole entry): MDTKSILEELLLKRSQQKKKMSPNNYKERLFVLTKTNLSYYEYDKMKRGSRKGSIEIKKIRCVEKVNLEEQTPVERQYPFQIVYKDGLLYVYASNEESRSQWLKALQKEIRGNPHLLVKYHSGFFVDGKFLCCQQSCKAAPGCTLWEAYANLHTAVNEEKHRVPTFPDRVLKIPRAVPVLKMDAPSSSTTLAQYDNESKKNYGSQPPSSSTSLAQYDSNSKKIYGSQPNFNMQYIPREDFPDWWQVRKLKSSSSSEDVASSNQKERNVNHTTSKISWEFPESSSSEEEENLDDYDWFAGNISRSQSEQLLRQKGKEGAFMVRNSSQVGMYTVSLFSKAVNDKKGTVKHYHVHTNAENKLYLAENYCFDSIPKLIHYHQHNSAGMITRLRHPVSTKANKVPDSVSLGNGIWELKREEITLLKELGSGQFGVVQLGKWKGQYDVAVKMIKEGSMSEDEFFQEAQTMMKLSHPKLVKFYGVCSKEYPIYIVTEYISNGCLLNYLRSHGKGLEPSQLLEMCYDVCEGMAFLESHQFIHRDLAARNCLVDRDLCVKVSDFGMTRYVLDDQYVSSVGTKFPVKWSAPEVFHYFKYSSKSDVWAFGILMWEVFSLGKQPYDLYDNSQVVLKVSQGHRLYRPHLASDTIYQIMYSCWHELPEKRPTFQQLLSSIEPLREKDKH
As to conditions: at 0.1 µM.

Assay [15] addresses T1, Cytoplasmic tyrosine-protein kinase BMX (Homo sapiens). Conditions: at 1 µM.
The target in assay [16] is Protein-tyrosine kinase 6 (Homo sapiens) (UniProt Q13882). As to conditions: at 0.1 µM.
Chain of Protein-tyrosine kinase 6 (Homo sapiens) (Q13882 whole entry, looked up): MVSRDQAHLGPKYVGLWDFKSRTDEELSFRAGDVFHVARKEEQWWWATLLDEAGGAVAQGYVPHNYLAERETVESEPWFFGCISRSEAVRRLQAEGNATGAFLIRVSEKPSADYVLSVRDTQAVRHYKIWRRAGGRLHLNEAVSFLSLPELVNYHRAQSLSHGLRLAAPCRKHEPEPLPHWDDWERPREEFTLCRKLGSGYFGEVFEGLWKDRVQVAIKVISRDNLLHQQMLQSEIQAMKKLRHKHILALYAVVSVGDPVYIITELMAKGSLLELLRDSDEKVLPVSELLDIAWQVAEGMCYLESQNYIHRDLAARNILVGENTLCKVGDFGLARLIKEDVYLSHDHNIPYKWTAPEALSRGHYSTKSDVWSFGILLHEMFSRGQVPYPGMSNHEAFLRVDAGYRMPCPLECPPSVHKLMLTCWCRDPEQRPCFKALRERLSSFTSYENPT
For assay [17] the target is unchanged. Conditions: at 1 µM.
The target of assay [18] is Tyrosine-protein kinase BTK (Homo sapiens) (UniProt Q06187). Conditions: at 0.1 µM.
Chain of Tyrosine-protein kinase BTK (Homo sapiens) (Q06187 whole entry): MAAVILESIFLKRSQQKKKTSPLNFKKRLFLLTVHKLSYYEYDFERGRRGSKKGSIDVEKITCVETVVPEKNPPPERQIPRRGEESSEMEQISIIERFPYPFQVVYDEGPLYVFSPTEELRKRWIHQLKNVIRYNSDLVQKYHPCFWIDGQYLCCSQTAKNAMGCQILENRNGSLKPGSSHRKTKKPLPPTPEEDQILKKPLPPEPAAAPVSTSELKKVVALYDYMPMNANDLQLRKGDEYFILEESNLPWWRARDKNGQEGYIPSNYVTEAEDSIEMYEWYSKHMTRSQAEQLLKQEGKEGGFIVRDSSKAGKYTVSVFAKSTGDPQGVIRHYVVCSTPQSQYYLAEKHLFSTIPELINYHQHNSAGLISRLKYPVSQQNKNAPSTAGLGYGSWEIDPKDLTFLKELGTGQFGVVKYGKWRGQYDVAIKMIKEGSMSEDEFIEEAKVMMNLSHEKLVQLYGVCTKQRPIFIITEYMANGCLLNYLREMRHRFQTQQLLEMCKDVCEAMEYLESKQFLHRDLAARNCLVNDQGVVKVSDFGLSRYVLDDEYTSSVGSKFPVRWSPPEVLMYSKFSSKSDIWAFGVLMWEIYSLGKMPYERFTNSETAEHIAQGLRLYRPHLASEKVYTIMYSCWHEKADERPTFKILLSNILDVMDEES
Assay [19] shares this target. As to conditions: at 1 µM.
Assay [20] deals with Tyrosine-protein kinase CSK (Homo sapiens) (UniProt P41240). Conditions: at 0.1 µM.
Chain of Tyrosine-protein kinase CSK (Homo sapiens) (P41240 2-450 limits assumed): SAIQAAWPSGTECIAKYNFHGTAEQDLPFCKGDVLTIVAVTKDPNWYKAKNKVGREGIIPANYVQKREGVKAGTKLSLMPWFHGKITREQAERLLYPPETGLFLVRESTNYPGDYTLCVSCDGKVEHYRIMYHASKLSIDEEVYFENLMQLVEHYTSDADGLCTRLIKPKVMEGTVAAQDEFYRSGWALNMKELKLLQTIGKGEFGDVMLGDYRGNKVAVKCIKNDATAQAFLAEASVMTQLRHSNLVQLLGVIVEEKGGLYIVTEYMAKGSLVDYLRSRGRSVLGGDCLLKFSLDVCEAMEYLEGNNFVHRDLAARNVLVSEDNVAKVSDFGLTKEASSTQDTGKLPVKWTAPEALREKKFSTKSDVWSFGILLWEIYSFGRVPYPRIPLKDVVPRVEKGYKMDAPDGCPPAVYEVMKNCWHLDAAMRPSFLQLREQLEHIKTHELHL

As usually defined, the inhibition is the drop in the measured response relative to a control, in per cent. Take `Cc1ccc(C(=O)NC2CCC2)cc1-c1ccc(C(=O)NCC2CC2)cc1`: the inhibition in assay [1] was -1.77%; in [2], 2.23%; in assay [3], 0.38%; in assay [4], 3.73%; in assay [5], 5.96%; in [6], 2.79%. Moreover, the inhibition in [7] is 3.48%; in assay [8] it was 3.15%; in assay [9], 0.48%; in assay [10], -4.44%; in [11], -1.14%; in [12], 2.1%. For the same compound, the inhibition in assay [13] turned out to be 1.49%; in assay [14] it was 8.25%; in assay [15], 2.61%; in assay [16] it was 1.28%; in [17] it was 1.95%; in assay [18] it was 0.87%. Moreover, the inhibition in assay [19] was 0.88%; in assay [20], -0.66%.

On to `CS(=O)(=O)CCNCc1ccc(-c2ccc3ncnc(Nc4ccc(OCc5ccccc5)c(Br)c4)c3c2)o1`, for which the inhibition in assay [1] was 1.57%; in assay [2], 4.14%; in assay [3], 4.05%; in [4], 3.09%; in assay [5], 2.83%; in assay [6], -0.91%. In addition, the inhibition in assay [7] was 1.84%; in assay [8] it was 0.83%; in assay [9] it was 4.36%; in assay [10], -6.75%; in assay [11], -7.91%; in assay [12], -0.29%. Further, the inhibition was 3.05% in assay [13]; 3.44% in assay [14]; 0.49% in [15]; 4.61% in assay [16]; 11.8% in assay [17]; -3.57% in assay [18]. For the same compound, the inhibition in assay [19] is -0.34%; in assay [20], 0.44%.

In the case of `c1ccc(Oc2ccc(Nc3ncc(-c4ccccc4)o3)cc2)cc1`, the inhibition was determined as 1.01% in [1]; 1.56% in assay [2]; 3.65% in assay [3]; 2.29% in [4]; 7.18% in assay [5]; 0.41% in [6]. Also, the inhibition in assay [7] was 2.22%; in [8], 1.49%; in assay [9] it was 1.49%; in [10] it was -1.17%; in assay [11], -0.31%; in assay [12], 1.93%. The inhibition in assay [13] was 2.96%; in [14] it was -4.27%; in assay [15] it was 1.54%; in [16] it was -5.64%; in assay [17], -0.31%; in assay [18] it was -0.86%. Further, the inhibition in [19] stood at 0.56%; in assay [20], 4.92%.

Turning to `CCc1ccc(Oc2nccc(-c3c(-c4ccc(F)cc4)ncn3C3CCNCC3)n2)cc1`, the inhibition in assay [1] is 3.78%; in assay [2] it was 1.61%; in [3], 2.53%; in assay [4], 5.79%; in assay [5], 6.61%; in assay [6], 1.79%. The inhibition was 2.02% in assay [7]; 2.69% in [8]; 5.01% in assay [9]; -2.27% in assay [10]; -3.44% in [11]; 2.31% in assay [12]. Moreover, the inhibition in assay [13] is 4.68%; in assay [14], 5.07%; in assay [15], 6.03%; in assay [16], 2.72%; in assay [17] it was 2.5%; in assay [18], -0.17%. Also, the figures for the inhibition in assay [19] and in assay [20] were 0.53% and -0.21%, respectively.

As for `O=C(Nc1n[nH]c2cc(-c3ccccc3)ccc12)C1CC1`, the inhibition is 82.8% in [1]; 22.3% in assay [2]; 68% in [3]; 13.5% in assay [4]; 63.8% in assay [5]; 3.37% in assay [6]. Moreover, the inhibition is 4.86% in [7]; 6.15% in assay [8]; 31.2% in assay [9]; -8.55% in assay [10]; -6.73% in assay [11]; 1.88% in assay [12]. Moreover, the inhibition was determined as 6.79% in assay [13]; 4.11% in assay [14]; 4.88% in assay [15]; 2.71% in assay [16]; 6.62% in assay [17]; 1.13% in assay [18]. Besides, the figures for the inhibition in [19] and in [20] were 2.12% and 2.97%, respectively.

For the compound `FC(F)(F)c1cccc(Nc2nccc(-c3cnn4nc(-c5ccccc5)ccc34)n2)c1`, the inhibition is 1.88% in [1]; -1.1% in assay [2]; 3.96% in assay [3]; -0.03% in assay [4]; 5.59% in assay [5]; 1.89% in assay [6]. The inhibition in assay [7] was 1.6%; in [8], 3.3%; in [9] it was 3.79%; in assay [10], -3.39%; in assay [11] it was -4.33%; in assay [12], 0.07%. In addition, the inhibition in assay [13] is -0.26%; in [14] it was 1.76%; in [15], 0.63%; in assay [16] it was -1.81%; in [17], 2.26%; in assay [18] it was 0.03%. In addition, the inhibition was -0.49% in assay [19] and 4.19% in assay [20].

In the case of `NC(=O)Cc1ccccc1Oc1nccc(-c2c(-c3ccc(F)cc3)ncn2C2CCNCC2)n1`, the inhibition in assay [1] is -0.82%; in [2], 1.75%; in assay [3] it was 1.1%; in assay [4] it was 2.7%; in [5], 5.08%; in [6], 4.05%. Also, the inhibition is 8.13% in assay [7]; 2.21% in [8]; 2.93% in assay [9]; -5.91% in assay [10]; 1.68% in [11]; 1.46% in [12]. The inhibition in [13] was 2.66%; in assay [14], 7.68%; in [15], 3.56%; in assay [16], 2.9%; in [17], 1.21%; in [18], 1.29%. In addition, the inhibition in assay [19] turned out to be 0.76%; in [20], 0.51%.

The values are drawn from ChEMBL document CHEMBL1961873, “Compounds: GSK PKIS; Assays: Nanosyn kinase panel” (2012).
